Active and inactive are the calls of the source. The calls were made as follows: active = hit-call score of the fitted dose curve at least 0.9, where 1 is the maximum; inactive = score below 0.9.

Assay [1] is described as follows: ATG_CMV_CIS: Attagene CIS-FACTORIAL HepG2 Assay for human CMV (Internal Marker) (AID 2282928).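 Also: endpoint acts as a background internal control marker rather than a target.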 As to conditions: HepG2 CMV promoter reporter, transcription factor profiling; actives raise or lower the signal. In a few lines: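 Bidirectional fits against DMSO are applied to reporter mRNA, read by RT-PCR with capillary electrophoresis, from HepG2 cells exposed 24 h. The endpoint serves as an internal CMV background marker within the cis-factorial reporter panel.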

The nature of assay [2]: ATG_DR4_LXR_CIS: Attagene CIS-FACTORIAL HepG2 Assay for human Liver X Receptor (LXR), DR4 submotif (AID 2282929). As to conditions: HepG2 Attagene DR4 cis-reporter, mRNA transcription; actives raise or lower the signal. The method, boiled down: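 HepG2 cells transiently transfected with cis-promoter-driven multiplexed reporter units (DR4 element) were dosed for 24 h. Reporter mRNA was quantified by RT-PCR, fluorescent primer extension, HpaI digestion and capillary electrophoresis; bidirectional fitting versus DMSO baseline.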

Assay [3] deals with Aryl hydrocarbon receptor (Homo sapiens) (UniProt P35869). Nature of the assay: ATG_Ahr_CIS: Attagene CIS-FACTORIAL HepG2 Assay for human Aryl Hydrocarbon Receptor (Ahr) (AID 2282930). As to conditions: HepG2 AhR cis-factorial reporter transcription; actives raise or lower the signal. The method, boiled down: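 Reporter mRNA levels, quantified by RT-PCR and fluorescent capillary electrophoresis, reflect endogenous AhR transcriptional activity in HepG2 cells carrying transfected cis-promoter reporter constructs. Readout at 24 h post-dose; gain or loss fitted against DMSO baseline.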
Aryl hydrocarbon receptor (Homo sapiens), sequence (P35869 whole entry, looked up): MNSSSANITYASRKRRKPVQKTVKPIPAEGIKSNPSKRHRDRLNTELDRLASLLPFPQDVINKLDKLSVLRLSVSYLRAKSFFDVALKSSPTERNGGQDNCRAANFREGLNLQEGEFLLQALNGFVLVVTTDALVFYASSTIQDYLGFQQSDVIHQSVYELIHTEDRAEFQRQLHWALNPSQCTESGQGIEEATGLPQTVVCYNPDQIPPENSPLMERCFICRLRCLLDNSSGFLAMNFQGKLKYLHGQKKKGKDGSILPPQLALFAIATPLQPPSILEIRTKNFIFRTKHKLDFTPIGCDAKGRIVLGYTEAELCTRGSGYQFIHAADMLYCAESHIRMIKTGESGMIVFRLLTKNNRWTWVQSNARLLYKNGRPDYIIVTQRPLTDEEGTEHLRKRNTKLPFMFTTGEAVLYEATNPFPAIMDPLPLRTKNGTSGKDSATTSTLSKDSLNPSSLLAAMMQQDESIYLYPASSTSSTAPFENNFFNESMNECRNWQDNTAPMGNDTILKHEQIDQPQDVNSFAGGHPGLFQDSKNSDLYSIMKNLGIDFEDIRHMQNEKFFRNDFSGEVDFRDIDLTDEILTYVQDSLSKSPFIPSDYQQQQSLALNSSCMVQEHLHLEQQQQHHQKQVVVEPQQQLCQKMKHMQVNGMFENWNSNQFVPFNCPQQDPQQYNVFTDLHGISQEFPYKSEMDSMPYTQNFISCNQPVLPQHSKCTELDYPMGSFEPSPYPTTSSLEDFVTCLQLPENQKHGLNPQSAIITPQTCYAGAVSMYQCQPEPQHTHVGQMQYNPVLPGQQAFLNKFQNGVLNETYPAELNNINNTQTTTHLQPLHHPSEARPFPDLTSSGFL

A short description of assay [4]: ATG_AP_1_CIS: Attagene CIS-FACTORIAL HepG2 Assay for human Activator Protein 1 (AP-1) (AID 2282931). As to conditions: HepG2 Attagene cis-factorial AP-1 reporter mRNA; actives raise or lower the signal. In a few lines:
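HepG2 cells transiently transfected with cis-element-driven multiplex reporter units; 24 h compound exposure. Reporter mRNA quantified by RT-PCR, FAM-labelled fragments resolved by capillary electrophoresis; bidirectional fit versus DMSO baseline.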

The nature of assay [5]: ATG_AP_2_CIS: Attagene CIS-FACTORIAL HepG2 Assay for human Activator Protein 2 (AP-2) (AID 2282932). As to conditions: HepG2 AP-2 cis-reporter, Attagene transcription factor profiling; actives raise or lower the signal. In a few lines: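 Transiently transfected HepG2 cells are exposed to chemical for 24 h. Reporter transcripts are then measured as fluorescence following RT-PCR and capillary separation, and gain- or loss-of-signal is fitted relative to DMSO.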

Assay [6] in a line: ATG_BRE_CIS: Attagene CIS-FACTORIAL HepG2 Assay for human Bone Morphogenetic Protein (BMP) Response Element (BRE) (AID 2282933). As to conditions: HepG2 BMP response element reporter, Attagene transcription factor profiling; actives raise or lower the signal. The method, boiled down:
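Multiplexed cis-reporter assay, HepG2, 24 h exposure. mRNA from reporter units quantified via RT-PCR/CE; DMSO baseline; bidirectional curve fit.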

The target in assay [7] is Transcription factor E2F1 (Homo sapiens) (UniProt Q01094). Nature of the assay: ATG_E2F_CIS: Attagene CIS-FACTORIAL HepG2 Assay for human E2F Transcription Factor 1 (AID 2282935). As to conditions: HepG2 Attagene cis-reporter, E2F reporter RNA transcripts; actives raise or lower the signal. The method, boiled down: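 Fluorescent RT-PCR products, digested with HpaI for 2 h at 37 C, are separated by capillary electrophoresis. Source RNA comes from transfected HepG2 cultures treated for 24 h.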
Transcription factor E2F1 (Homo sapiens), sequence (Q01094 whole entry, looked up): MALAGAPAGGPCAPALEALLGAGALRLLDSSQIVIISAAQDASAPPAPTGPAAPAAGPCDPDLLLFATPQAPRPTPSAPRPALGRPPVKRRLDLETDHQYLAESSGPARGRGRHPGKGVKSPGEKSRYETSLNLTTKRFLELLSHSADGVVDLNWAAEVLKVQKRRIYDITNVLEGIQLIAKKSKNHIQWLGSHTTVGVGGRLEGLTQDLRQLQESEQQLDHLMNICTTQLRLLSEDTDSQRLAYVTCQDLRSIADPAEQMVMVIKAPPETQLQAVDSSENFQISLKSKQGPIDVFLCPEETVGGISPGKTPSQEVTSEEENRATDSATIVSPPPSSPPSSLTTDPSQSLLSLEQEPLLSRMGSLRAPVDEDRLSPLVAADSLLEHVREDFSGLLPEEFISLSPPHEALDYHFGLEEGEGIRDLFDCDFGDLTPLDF

Assay [8] can be described thus: ATG_E_Box_CIS: Attagene CIS-FACTORIAL HepG2 Assay for human Enhancer Box (E-box) (AID 2282936). As to conditions: HepG2 E-box cis-reporter transcription, actives raise or lower the signal. In a few lines:
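Fluorescent reporter fragments separated by capillary electrophoresis gave the signal; mRNA came from HepG2 cells transfected with cis-element reporters and treated 24 h. Curves fitted bidirectionally relative to DMSO controls.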

Assay [9] in a line: ATG_M_61_CIS: Attagene CIS-FACTORIAL HepG2 Assay for M61 Transcription Factor (Internal Marker) (AID 2282937). As to conditions: HepG2 Attagene CIS-FACTORIAL M61 internal marker reporter; actives raise or lower the signal. The method, boiled down: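 HepG2 cells transiently transfected with cis-element-driven multiple reporter transcription units, dosed for 24 h. Reporter mRNA measured by RT-PCR, 6-FAM primer-extension labelling, HpaI digestion and capillary electrophoresis; bidirectional fit versus DMSO baseline.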

The target in assay [10] is Retinoic acid receptor alpha (Homo sapiens) (UniProt P10276). Briefly: ATG_DR5_RAR_CIS: Attagene CIS-FACTORIAL HepG2 Assay for human Retinoic Acid Receptor Alpha (RARE), DR5 submotif (AID 2282934). As to conditions: HepG2 Attagene cis-factorial RARE DR5 reporter, mRNA; actives raise or lower the signal. The method, boiled down:
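Reporter transcripts from a DR5-regulated unit, measured via RT-PCR plus capillary electrophoresis, reflect endogenous RAR activity in transiently transfected human HepG2 liver cells. Exposure lasted 24 h; gain or loss of signal scored against DMSO.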

Retinoic acid receptor alpha (Homo sapiens), sequence (P10276 whole entry, looked up): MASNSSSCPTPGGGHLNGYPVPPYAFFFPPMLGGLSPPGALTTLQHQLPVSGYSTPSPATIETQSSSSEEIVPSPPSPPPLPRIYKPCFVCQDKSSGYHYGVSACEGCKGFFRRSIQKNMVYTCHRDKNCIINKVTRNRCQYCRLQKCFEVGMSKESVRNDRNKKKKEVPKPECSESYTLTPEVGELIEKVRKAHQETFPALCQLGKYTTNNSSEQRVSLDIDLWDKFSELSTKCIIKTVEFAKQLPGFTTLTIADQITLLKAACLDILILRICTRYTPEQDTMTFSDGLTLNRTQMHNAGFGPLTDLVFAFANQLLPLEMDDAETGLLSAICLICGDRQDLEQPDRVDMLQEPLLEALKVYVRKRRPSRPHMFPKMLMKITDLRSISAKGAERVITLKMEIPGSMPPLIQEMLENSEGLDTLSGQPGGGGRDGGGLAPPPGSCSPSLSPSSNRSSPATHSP

Take `Nc1ccc(Cl)cc1C(=O)c1ccccc1`: the result in assay [1], in assay [3], in [4], in assay [5], in assay [6] and in assay [7] was inactive. In addition, the result in [8] and in [9] was inactive. The AC50 in assay [2] was 49.5 µM (active).
`COP(=O)(OC)OC`: the compound was classed as inactive in assay [1], in [2], in [3], in [4], in [5] and in assay [6]. Besides, the outcome in assay [7] and in assay [8] was inactive.
For `CC1CN1P(=O)(N1CC1C)N1CC1C` (configuration not stated), the outcome in [1], in assay [2], in assay [3], in assay [4], in assay [5] and in assay [6] was inactive. In addition, the compound was classed as inactive in assay [7], in assay [8] and in [9].
Regarding `Cc1ccccc1N`, the call in assay [1], in [2], in assay [3], in [4], in assay [5] and in assay [6] was inactive. Besides, the call in assay [7], in assay [8] and in assay [9] was inactive.
With `C=CCc1ccc(OC)cc1`, the result in [1], in [2], in [3], in assay [4], in assay [5] and in assay [6] was inactive. Besides, the outcome in assay [7], in [8] and in assay [9] was inactive.
For `OCc1ccco1`, the result in assay [1], in [2], in assay [3], in [4], in assay [5] and in [6] was inactive. In addition, the call in assay [7], in assay [8] and in assay [9] was inactive.
For the compound `C=CC(=O)N(C)C`, the outcome in assay [1], in assay [2], in [3], in assay [4], in assay [5] and in [6] was inactive. Further, the compound was classed as inactive in assay [7], in [8] and in [9].
For `CCC1(c2ccc(N)cc2)CCC(=O)NC1=O` (configuration not stated), the call in assay [1], in assay [2], in assay [3], in assay [4], in assay [5] and in assay [6] was inactive. Moreover, the compound was called inactive in [7], in assay [8] and in [9].
As to `C=CC#N`, the compound was called inactive in assay [1], in assay [2], in assay [3], in [4], in [5] and in assay [6]. The call in [10], in assay [7] and in assay [9] was inactive.
For the compound `CCCCP(CCCC)CCCC`, the result in assay [1], in [2], in assay [3], in assay [4], in [5] and in assay [6] was inactive. The compound was classed as inactive in assay [7], in assay [8] and in assay [9].
In the case of `BrCCBr`, the result in assay [1], in [2], in assay [3], in assay [4], in [5] and in assay [6] was inactive. Further, the compound was called inactive in [10], in [7], in assay [8] and in assay [9].
In the case of `CC12CC1(C)C(=O)N(c1cc(Cl)cc(Cl)c1)C2=O` (configuration not stated), the compound was classed as inactive in [1], in assay [2], in [3], in assay [4], in assay [5] and in assay [6]. In addition, the compound was classed as inactive in assay [7], in assay [8] and in [9].
Regarding `CCC(=O)c1ccccc1`, the outcome in assay [1], in assay [2], in assay [3], in assay [4], in assay [5] and in assay [6] was inactive. In addition, in assay [7], the call was inactive.
Take `C=C(C)C#N`: the call in assay [1], in assay [2], in assay [3], in assay [4], in [5] and in assay [6] was inactive. Also, the call in [10], in [7] and in assay [9] was inactive.
For the compound `C=CC(=O)OCCCCCC(C)C`, the outcome in assay [1], in assay [2], in assay [3], in assay [4], in [5] and in assay [6] was inactive. In addition, the outcome in assay [10], in [7] and in assay [9] was inactive.
In the case of `CC(=[OH+])/C=C(/C)[O-].CC(=[OH+])/C=C(/C)[O-].CC(=[OH+])/C=C(/C)[O-].[Al]`, the outcome in assay [1], in [2], in assay [3], in assay [4], in assay [5] and in assay [6] was inactive. In addition, the call in assay [7], in [8] and in assay [9] was inactive.
As to `CC(=[OH+])/C=C(/C)[O-].CC(=[OH+])/C=C(/C)[O-].CC(=[OH+])/C=C(/C)[O-].[Fe]`, the result in assay [1], in assay [2], in assay [3], in assay [4], in assay [5] and in assay [6] was inactive. Besides, in [7], the call was inactive.
As to `ClC1=C(Cl)[C@]2(Cl)[C@H]3[C@H]([C@H]4C=C[C@H]3C4)[C@@]1(Cl)C2(Cl)Cl`, the outcome in [1], in assay [3], in assay [4], in [5], in assay [6] and in assay [7] was inactive. Besides, the result in assay [8] and in assay [9] was inactive. Further, the AC50 in assay [2] was 10.2 µM (active).
Consider `O=CC=O`, for which the compound was classed as inactive in [1], in [2], in assay [3], in [4], in [5] and in assay [6]. In addition, the compound was called inactive in [10], in [7] and in assay [9].
